Laboratory results reported in PubChem BioAssay (Tox21).
Several values for one entry are separate records, joined by “and”; a condition that tells them apart may be missing. Equal entries are not always repeated. Inconclusive results are not listed. Where a call stands in place of a potency, no number is given. More than one record can exist for a structure, and the calls need not agree. Activity calls are given as the source filed them. Calls come from the whole dose curve; as a rule, active = well fitted curve in the direction sought with a large enough effect in the repeat runs; inconclusive = weak or mixed curves; inactive = no such curve, though single readings can be large; an effect the other way counts as inactive or inconclusive.

test: A CellTox Green Cytotoxicity Assay to monitor cytotoxicity in HepG2 cells - 16 hour (AID 1224876); settings: CellTox Green fluorescence; series mostly up to 76.8 µM; note: nearly all actives have a fitted effect of over 45% in size
Method in brief: (§1)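 Real-time, homogeneous cytotoxicity readout: dead-cell DNA staining by CellTox Green in HepG2 monolayers, fluorescence measured at timed intervals up to 40 h of continuous compound exposure.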
Potency is the fitted concentration of half-maximal effect.

Compound	Potency	cytotoxicity increase
CCCC[N+](=O)[O-]	inactive	–
BrCC1CO1 (configuration not stated)	inactive	–
CCC1(c2ccccc2)CCC(=O)NC1=O (configuration not stated)	inactive	–
ClC(Cl)(Cl)Cl	inactive	–
CCc1ccc(C2CCNCC2)cc1	inactive	–
CC(C)C(C)(N)C#N (configuration not stated)	inactive	–
CC(C)(C)C(=O)C(Cl)Cl	inactive	–
CN(C)C(=O)Oc1cc(OC(=O)N(C)C)cc(C(O)CNC(C)(C)C)c1 (configuration not stated)	inactive	–
O=P(O)(O)CN(CP(=O)(O)O)CP(=O)(O)O	inactive	–
CN(C)CCc1c[nH]c2cccc(OP(=O)(O)O)c12	inactive	–
Cn1c(N)nc2c3cccnc3ccc21	inactive	–
O=C1C2CC=CCC2C(=O)N1SC(Cl)(Cl)Cl (configuration not stated)	inactive and 42.9 µM (active)	–
CCNc1nc(NCC)nc(SC)n1	inactive	–
Clc1ccc(C(Cl)(Cl)Cl)cn1	inactive	–
CCNc1nc(Cl)nc(NC(C)(C)C)n1	inactive	–
CCOC(=O)C(Cl)Cc1cc(-n2nc(C)n(C(F)F)c2=O)c(F)cc1Cl (configuration not stated)	inactive	–
COc1ccc(CN2CCNCC2)c(OC)c1OC	inactive	–
CCOP(=S)(OCC)SCCl	inactive	–
CC(=O)OCC1=C(C(=O)O)N2C(=O)[C@@H](N)[C@H]2SC1	–	0.706% [at 15.8 µM] (inactive)
C=CCc1cc(OC)c2c(c1)OCO2	inactive	–
CC#Cc1cc(C)nc(Nc2ccccc2)n1	inactive	–
C=C1CC[C@@]2(O)[C@H]3Cc4ccc(O)c5c4[C@@]2(CCN3CC2CC2)[C@H]1O5	inactive	–
CC[C@H](O)C(C[C@H](C)N(C)C)(c1ccccc1)c1ccccc1	inactive	–
NCC1(CC(=O)O)CCCCC1	inactive	–
[O-][Br+2]([O-])O	inactive	–
NNC(N)=O	inactive	–
CNC(=O)O/N=C(/CSC)C(C)(C)C	inactive	–
CC(Cc1ccccc1)NCCCCl (configuration not stated)	inactive	–
CC(C)(C)c1cc(O)ccc1O	inactive	–

test: qHTS RealTime-Glo MT Cell Viability Assay in HepG2 cells - 32 hour (AID 1224877); settings: RealTime-Glo luminescence; series mostly up to 76.8 µM; note: nearly all actives have a fitted effect of over 55% in size
Method in brief: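 HepG2 suspension premixed with RealTime-Glo reagents is plated at 600 cells per well and left 5 h at 37 C/5% CO2. Compounds in DMSO then go in, and bioluminescence reflecting viable cell number is recorded over 40 h.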

Compound	Potency
BrCC1CO1 (configuration not stated)	inactive
CCC1(c2ccccc2)CCC(=O)NC1=O (configuration not stated)	inactive
ClC(Cl)(Cl)Cl	inactive
CCc1ccc(C2CCNCC2)cc1	inactive
CC(C)C(C)(N)C#N (configuration not stated)	inactive
CN(C)C(=O)Oc1cc(OC(=O)N(C)C)cc(C(O)CNC(C)(C)C)c1 (configuration not stated)	inactive
CCOC(=O)NC(C)(C)Cc1ccc(Cl)cc1	inactive
C=C(Cl)CSC(=S)N(CC)CC	inactive
O=P(O)(O)CN(CP(=O)(O)O)CP(=O)(O)O	inactive
CN(C)CCc1c[nH]c2cccc(OP(=O)(O)O)c12	inactive
Cn1c(N)nc2c3cccnc3ccc21	inactive
O=C1C2CC=CCC2C(=O)N1SC(Cl)(Cl)Cl (configuration not stated)	inactive and 21.5 µM (active)
CCNc1nc(NCC)nc(SC)n1	inactive
N[C@@H](Cc1ccc(Oc2cc(I)c(O)c(I)c2)c(I)c1)C(=O)O	inactive
Clc1ccc(C(Cl)(Cl)Cl)cn1	inactive
CCNc1nc(Cl)nc(NC(C)(C)C)n1	inactive
COc1ccc2c(C(=O)c3ccc(Cl)cc3)c(C)n(CC(=O)O)c2c1	inactive
CCCOC(=O)c1cncn1C(C)c1ccccc1 (configuration not stated)	inactive
CCOC(=O)C(Cl)Cc1cc(-n2nc(C)n(C(F)F)c2=O)c(F)cc1Cl (configuration not stated)	inactive
CCOP(=S)(OCC)SCCl	inactive
C=CCc1cc(OC)c2c(c1)OCO2	inactive
CC#Cc1cc(C)nc(Nc2ccccc2)n1	inactive
N#CC(Br)(Br)C(N)=O	inactive
C=C1CC[C@@]2(O)[C@H]3Cc4ccc(O)c5c4[C@@]2(CCN3CC2CC2)[C@H]1O5	inactive
CC[C@H](O)C(C[C@H](C)N(C)C)(c1ccccc1)c1ccccc1	inactive
NCC1(CC(=O)O)CCCCC1	inactive
[O-][Br+2]([O-])O	inactive
NNC(N)=O	inactive
CC(Cc1ccccc1)NCCCCl (configuration not stated)	inactive
CC(C)(C)c1cc(O)ccc1O	inactive

test: A CellTox Green Cytotoxicity Assay to monitor cytotoxicity in HepG2 cells - 24 hour (AID 1224878); settings: CellTox Green fluorescence; series mostly up to 76.8 µM; note: nearly all actives have a fitted effect of over 45% in size
Method in brief: as §1

Compound	Potency	cytotoxicity
BrCC1CO1 (configuration not stated)	inactive	–
CCC1(c2ccccc2)CCC(=O)NC1=O (configuration not stated)	inactive	–
ClC(Cl)(Cl)Cl	inactive	–
CCc1ccc(C2CCNCC2)cc1	inactive	–
CC(C)C(C)(N)C#N (configuration not stated)	inactive	–
CC(C)(C)C(=O)C(Cl)Cl	inactive	–
CCOC(=O)NC(C)(C)Cc1ccc(Cl)cc1	inactive	–
C=C(Cl)CSC(=S)N(CC)CC	inactive	–
O=P(O)(O)CN(CP(=O)(O)O)CP(=O)(O)O	inactive	–
Cn1c(N)nc2c3cccnc3ccc21	inactive	–
O=C1C2CC=CCC2C(=O)N1SC(Cl)(Cl)Cl (configuration not stated)	inactive and 12.1 µM (active)	–
CCNc1nc(NCC)nc(SC)n1	inactive	–
Clc1ccc(C(Cl)(Cl)Cl)cn1	inactive	–
CCNc1nc(Cl)nc(NC(C)(C)C)n1	inactive	–
CCCOC(=O)c1cncn1C(C)c1ccccc1 (configuration not stated)	inactive	–
CCOC(=O)C(Cl)Cc1cc(-n2nc(C)n(C(F)F)c2=O)c(F)cc1Cl (configuration not stated)	inactive	–
COc1ccc(CN2CCNCC2)c(OC)c1OC	inactive	–
CCOP(=S)(OCC)SCCl	inactive	–
CC(=O)OCC1=C(C(=O)O)N2C(=O)[C@@H](N)[C@H]2SC1	–	0.21% [at 15.8 µM] (inactive)
C=CCc1cc(OC)c2c(c1)OCO2	inactive	–
CC#Cc1cc(C)nc(Nc2ccccc2)n1	inactive	–
C=C1CC[C@@]2(O)[C@H]3Cc4ccc(O)c5c4[C@@]2(CCN3CC2CC2)[C@H]1O5	inactive	–
CC[C@H](O)C(C[C@H](C)N(C)C)(c1ccccc1)c1ccccc1	inactive	–
[O-][Br+2]([O-])O	inactive	–
NNC(N)=O	inactive	–
CC(Cc1ccccc1)NCCCCl (configuration not stated)	inactive	–
CCCCCCCCSC(=O)Oc1cc(Cl)nnc1-c1ccccc1	inactive	–
CC(C)(C)c1cc(O)ccc1O	inactive	–
